SMN2 splice enh: enhancers of SMN2 splice variant expression. HEK293 SMN2-luciferase splicing reporter, luminescence, 30-36 h. Potency, µM (highest dose often 46.1 µM), hits mostly activators. 210,000 tested, 2.8% active. AID 1458; note: nearly all actives have a fitted effect of over 55% in size
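HEK293 cells carry an SMN2 minigene-luciferase reporter in which exon 7 inclusion puts luciferase in frame. Cells were seeded at 2000 cells/well, attached for 10-12 hours, then exposed to compounds for 30-36 hours at 37C before ONE-Glo luminescence.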
FLuc modulator: counter-screen for miR-21 project: firefly luciferase inhibitors or activators; P08659; purified FLuc, Km substrates, luminescence inhibition; Potency, µM (highest dose often 57.5 µM), most hits filed as inhibitors; 360,000 tested, 6.9% active; AID 588342; note: nearly all actives have a fitted effect of over 55% in size
Target sequence (P08659 whole entry, looked up): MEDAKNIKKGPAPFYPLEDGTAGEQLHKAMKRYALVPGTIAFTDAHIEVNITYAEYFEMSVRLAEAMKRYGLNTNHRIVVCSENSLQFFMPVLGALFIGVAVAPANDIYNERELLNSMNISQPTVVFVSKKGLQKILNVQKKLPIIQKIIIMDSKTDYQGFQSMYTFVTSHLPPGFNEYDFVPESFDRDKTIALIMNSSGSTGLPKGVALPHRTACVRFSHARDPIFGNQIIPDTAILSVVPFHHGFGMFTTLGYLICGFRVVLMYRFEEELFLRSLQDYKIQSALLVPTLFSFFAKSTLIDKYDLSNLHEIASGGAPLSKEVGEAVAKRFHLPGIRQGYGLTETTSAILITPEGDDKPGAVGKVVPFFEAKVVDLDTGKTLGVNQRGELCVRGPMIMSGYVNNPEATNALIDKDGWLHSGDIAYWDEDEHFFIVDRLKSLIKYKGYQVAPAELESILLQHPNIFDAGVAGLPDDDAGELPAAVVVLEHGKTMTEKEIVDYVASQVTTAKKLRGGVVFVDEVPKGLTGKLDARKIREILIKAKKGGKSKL
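Purified P. pyralis luciferase (10nM final) with 10uM D-luciferin and 10uM ATP (Km levels) in 50mM Tris acetate pH 7.5, 10mM Mg acetate, 0.01% Tween-20, 0.05% BSA; qHTS 6-point titration, ~60 µM downward; luminescence read.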
Rab9 promoter act: Rab9 promoter activation; Huh7 Rab9 promoter-luciferase reporter, luminescence, 24 h; Potency, µM (series often up to 9.22 µM), most hits filed as activators; 320,000 tested, 2.8% active; AID 485297; note: nearly all actives have a fitted effect of over 60% in size
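Quantitative HTS format; Huh7 Rab9-luciferase reporter cells (1500/well) receive compound 2 h post-plating, incubate 24 h at 37 °C, then get luciferase reagent for 10 min before luminescence reading.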
NPC1 promoter act: activators of NPC1 promoter. Potency, µM (titrated, usually from 9.22 µM), most hits filed as activators. Huh7 NPC1 promoter luciferase reporter, 24 h. 320,000 tested, 2.4% active; note: nearly all actives have a fitted effect of over 60% in size
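Luminescence read-out of NPC1 promoter-driven luciferase in stably transfected Huh7 cells; compounds delivered in DMSO and left 24 h at 37C, 5% CO2, qHTS titration format.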
ELG1 genotoxic: induces genotoxicity in HEK293T cells with luciferase-tagged ELG1 | HEK293T ELG1-luciferase reporter, luminescence, 16 h | Potency, µM (highest dose often 46 µM), most hits filed as activators | 330,000 tested, 1.3% active | AID 504466; note: nearly all actives have a fitted effect of over 60% in size
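ELG1-luciferase HEK293T cells, 2,000/well; compound pinned in; 16 hr, 37 °C, 5% CO2; ONE-Glo, 30 min RT; luminescence on CCD imager.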
KinaseGlo FLuc: blocks Kinase-Glo luciferase, a counter-screen artifact; Kinase-Glo luciferase, ATP luminescence, 8 min; Potency, µM (doses to about 38.3 µM), actives largely listed as inhibitors; 200,000 tested, 0.28% active; note: nearly all actives have a fitted effect of over 60% in size
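Inhibition of Kinase-Glo luciferase light generation was assessed at 10 uM ATP in pH 7.2 imidazole buffer, with luminescence measured after eight minutes at ambient temperature.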
Hits are given with their value; [ ] = remark or other dose. Hits are enriched below; roughly 7.5% of the tested compounds scored in any of these assays. Calls come from the whole dose curve; as a rule, active = well fitted curve in the direction sought with a large enough effect; inconclusive = small, poorly fitted or top-dose-only effect, or another doubt; inactive = no such curve, though single readings can be large; an effect the other way counts as inactive or inconclusive.

Results for O=C(Nc1cccc(F)c1)N1CCC2(CC1)CCN(C(=O)c1cnccn1)CC2 ?
SMN2 splice enh: inactive; KinaseGlo FLuc: inactive

How did Cc1ccc(NC(=O)CN(C)S(=O)(=O)c2ccc3c(c2)CCC(=O)N3)c(C)c1 do in these assays?
SMN2 splice enh: inactive; FLuc modulator: inactive

Results for O=C(CNC(=O)c1ccccc1Cl)c1ccccc1 ?
FLuc modulator: 11µM; Rab9 promoter act: 0.4µM; NPC1 promoter act: 2.8µM; ELG1 genotoxic: 9.2µM

How did CCN(CC)S(=O)(=O)c1ccc(NC(=S)NC(=O)CC(C)C)cc1 do in these assays?
SMN2 splice enh: inactive; FLuc modulator: inactive; Rab9 promoter act: inactive; NPC1 promoter act: inactive; ELG1 genotoxic: inactive; KinaseGlo FLuc: inactive

How did COc1ccc2sc(NC(=O)NC(=O)c3c(Cl)cccc3Cl)nc2c1 do in these assays?
FLuc modulator: 19µM; Rab9 promoter act: inactive; NPC1 promoter act: inactive; ELG1 genotoxic: inactive

What do the screens show for `CC(=O)N1CCc2cc(NC(=O)c3ccc(C)cc3)ccc21`?
SMN2 splice enh: 11µM; FLuc modulator: 3.8µM; Rab9 promoter act: 0.56µM; NPC1 promoter act: inconclusive; ELG1 genotoxic: inconclusive; KinaseGlo FLuc: inactive

How did O=C(Nc1cccc(NC(=O)c2c(F)cccc2F)n1)c1c(F)cccc1F do in these assays?
FLuc modulator: inactive; Rab9 promoter act: inactive; NPC1 promoter act: inactive; ELG1 genotoxic: inactive

What do the screens show for `COc1cc(C(=O)NC(C)CCn2cccn2)ccc1OC1CCN(C(C)=O)CC1` (stereo unspecified)?
FLuc modulator: inactive; Rab9 promoter act: inactive; NPC1 promoter act: inactive; ELG1 genotoxic: inactive

Results for C/C(=N\O)c1ccc(N2C(=O)C3CC=C(Cl)CC3C2=O)cc1 (stereo unspecified) ?
SMN2 splice enh: inconclusive; FLuc modulator: 10.7µM; Rab9 promoter act: inconclusive; NPC1 promoter act: inconclusive; ELG1 genotoxic: inconclusive; KinaseGlo FLuc: inactive

What do the screens show for `Cc1cc(NC(=O)CSc2nc(-c3ccccc3)c(C#N)c(=O)[nH]2)no1`?
SMN2 splice enh: inactive; FLuc modulator: inactive; Rab9 promoter act: inactive; NPC1 promoter act: inactive; ELG1 genotoxic: inactive; KinaseGlo FLuc: inactive

What do the screens show for `Cc1ccc(-c2nc3cc(C)ccc3o2)cc1`?
SMN2 splice enh: 11µM; FLuc modulator: 0.17µM; Rab9 promoter act: 0.63µM; NPC1 promoter act: inconclusive; ELG1 genotoxic: 0.52µM; KinaseGlo FLuc: inconclusive

Results for CC1=NN(c2ccc(C(=O)O)cc2)C(=O)/C1=C/c1ccc(-c2ccccc2F)o1 ?
FLuc modulator: 4.8µM; Rab9 promoter act: inactive; NPC1 promoter act: inactive; ELG1 genotoxic: inactive

How did Cc1cccc(C(=O)NCCc2ccccc2)c1 do in these assays?
FLuc modulator: 10.7µM; Rab9 promoter act: 1.26µM; NPC1 promoter act: 1.41µM; ELG1 genotoxic: 4.61µM

How did O=C(O)c1cc2c(cc1NC(=O)C1CCCC1)OCCO2 do in these assays?
Rab9 promoter act: inactive; NPC1 promoter act: inactive; ELG1 genotoxic: inactive

What do the screens show for `CC(=O)Oc1cccc(/C=C2\Sc3ccccc3C2=O)c1`?
FLuc modulator: 1.7µM; Rab9 promoter act: inactive; NPC1 promoter act: inactive; ELG1 genotoxic: inactive

How did O=[N+]([O-])c1nn(-c2ccc3c(c2)OCCO3)n(O)c1=Nc1ccccc1 do in these assays?
SMN2 splice enh: inactive; FLuc modulator: 12µM; Rab9 promoter act: inactive; NPC1 promoter act: inactive; ELG1 genotoxic: inactive; KinaseGlo FLuc: inactive

Results for CC[n+]1ccc(/C=C/c2ccc(N(C)C)cc2)c2ccccc21 ?
FLuc modulator: 24µM; Rab9 promoter act: inactive; NPC1 promoter act: inactive; ELG1 genotoxic: inactive; KinaseGlo FLuc: inconclusive

How did COc1cccc(CCNC(=O)c2c(O)nc3ccccn3c2=O)c1 do in these assays?
SMN2 splice enh: inactive; FLuc modulator: inactive

What do the screens show for `COc1ccc(OC)c(NC(=O)CSc2nnc(-c3cnccn3)n2C)c1`?
FLuc modulator: inactive; Rab9 promoter act: inactive; NPC1 promoter act: inactive; ELG1 genotoxic: inactive

How did CCOC(=O)Cc1csc(NC(=O)CCCc2ccccc2)n1 do in these assays?
FLuc modulator: inactive; Rab9 promoter act: inactive; NPC1 promoter act: inactive; ELG1 genotoxic: inactive

What do the screens show for `COC(=O)c1cc2sc(Cl)cc2n1Cc1nc(-c2ccccc2C)oc1C`?
SMN2 splice enh: inactive; FLuc modulator: inactive

Results for CN(C)c1ccc(/C=N/N=C/c2ccccc2O)cc1 ?
SMN2 splice enh: inactive; FLuc modulator: 0.301µM; Rab9 promoter act: 0.562µM; NPC1 promoter act: 0.447µM; ELG1 genotoxic: inconclusive; KinaseGlo FLuc: inactive

How did CCc1ccc(-c2cc3c(=O)n(CC(=O)N4CCCC4)nc(C)n3n2)cc1 do in these assays?
FLuc modulator: inconclusive; Rab9 promoter act: inactive; NPC1 promoter act: inactive; ELG1 genotoxic: inactive

Results for COc1ccc(C)c2sc(N(Cc3cccnc3)C(=O)c3cccs3)nc12 ?
FLuc modulator: inactive

How did Cc1cc2n(n1)CCCN2C(=O)Nc1ccc(C)c(Cl)c1 do in these assays?
SMN2 splice enh: inactive; FLuc modulator: inactive

Results for Cc1ccc(-c2cc(C(=O)NCC3CCCO3)no2)cc1 (stereo unspecified) ?
SMN2 splice enh: 10µM; FLuc modulator: inactive[2.3 µM]; Rab9 promoter act: 2.8µM; NPC1 promoter act: 2.5µM; ELG1 genotoxic: inconclusive; KinaseGlo FLuc: inactive

Results for Nc1ccc(C(=O)N2N=C(c3ccccc3)CC2(O)C(F)(F)F)cc1 (stereo unspecified) ?
FLuc modulator: 12µM; Rab9 promoter act: inactive; NPC1 promoter act: inactive; ELG1 genotoxic: inactive

What do the screens show for `COc1cccc(OCc2cc(C(=O)N3CCN(C4CCCC4)CC3)no2)c1`?
FLuc modulator: inactive; Rab9 promoter act: inactive; NPC1 promoter act: inactive; ELG1 genotoxic: inactive

What do the screens show for `Cc1ccccc1C(=O)NC1(C(F)(F)F)N=C(c2ccccc2)N(C2CCCCC2)C1=O` (stereo unspecified)?
SMN2 splice enh: inactive; FLuc modulator: inactive

How did CCc1cccc2c(C(=O)COC(=O)C3=NNC(=O)CC3)c[nH]c12 do in these assays?
SMN2 splice enh: inactive; FLuc modulator: inactive; Rab9 promoter act: inactive; NPC1 promoter act: inactive; ELG1 genotoxic: inactive; KinaseGlo FLuc: inactive

How did CCCOc1ccc(C(=O)Nc2ccc(N(C)C)cc2)cc1 do in these assays?
SMN2 splice enh: inactive; FLuc modulator: 0.76µM; Rab9 promoter act: inconclusive; NPC1 promoter act: inactive; ELG1 genotoxic: 5.6µM; KinaseGlo FLuc: inactive

Results for Cc1noc(C)c1C(=O)OCC(=O)c1cc(C)n(Cc2ccccc2Cl)c1C ?
SMN2 splice enh: inactive; FLuc modulator: 11µM; Rab9 promoter act: inconclusive; NPC1 promoter act: inconclusive; ELG1 genotoxic: 16µM; KinaseGlo FLuc: inactive

Results for Cc1ccc(S(=O)(=O)N(CC(=O)Nc2cccnc2)c2cc(Cl)ccc2C)cc1 ?
SMN2 splice enh: inactive; FLuc modulator: inactive

How did CCCCC/C=C\C/C=C\C/C=C\C/C=C\CCCC(=O)C(F)(F)F do in these assays?
KinaseGlo FLuc: inactive

What do the screens show for `O=C(COC(=O)C1CCCCC1)NCCc1ccccc1`?
SMN2 splice enh: inactive; FLuc modulator: 17µM; Rab9 promoter act: inactive; NPC1 promoter act: inactive; ELG1 genotoxic: inactive; KinaseGlo FLuc: inactive

Results for Cc1ccc2nc(NC(=O)[C@H](C)N3C(=O)C4CC=CCC4C3=O)sc2c1 (stereo partly specified) ?
SMN2 splice enh: inactive; FLuc modulator: 16.9µM; Rab9 promoter act: inactive; NPC1 promoter act: inactive; ELG1 genotoxic: inactive; KinaseGlo FLuc: inactive

What do the screens show for `COc1ccc(N)c2c1C(=O)c1ccccc1C2=O`?
SMN2 splice enh: inconclusive; FLuc modulator: 24µM; Rab9 promoter act: inconclusive; NPC1 promoter act: inactive; ELG1 genotoxic: inconclusive; KinaseGlo FLuc: inactive

Screening results as filed in PubChem BioAssay.
